# In the supplement of paper PMC11732987, “Enantioselective OTUD7B fragment discovery through chemoproteomics screening and high-throughput optimisation” (Communications Chemistry, 2025):
# Values without a mark were called inactive.
# What was measured:
# Test in all cases: log2 ratio of Biotin-Ahx-Ub-VS probe labelling (fragment/DMSO); higher = less target engagement (more negative = stronger competition), active = hit call of the paper (q ≤ 0.05, log2 ratio ≤ -1)
# Details in all cases: compound concentration: 200 uM; treatment time: 3 h
# USP42 = biological target: T1, USP42 (UniProt Q9H9J4)
# T1 sequence (whole entry): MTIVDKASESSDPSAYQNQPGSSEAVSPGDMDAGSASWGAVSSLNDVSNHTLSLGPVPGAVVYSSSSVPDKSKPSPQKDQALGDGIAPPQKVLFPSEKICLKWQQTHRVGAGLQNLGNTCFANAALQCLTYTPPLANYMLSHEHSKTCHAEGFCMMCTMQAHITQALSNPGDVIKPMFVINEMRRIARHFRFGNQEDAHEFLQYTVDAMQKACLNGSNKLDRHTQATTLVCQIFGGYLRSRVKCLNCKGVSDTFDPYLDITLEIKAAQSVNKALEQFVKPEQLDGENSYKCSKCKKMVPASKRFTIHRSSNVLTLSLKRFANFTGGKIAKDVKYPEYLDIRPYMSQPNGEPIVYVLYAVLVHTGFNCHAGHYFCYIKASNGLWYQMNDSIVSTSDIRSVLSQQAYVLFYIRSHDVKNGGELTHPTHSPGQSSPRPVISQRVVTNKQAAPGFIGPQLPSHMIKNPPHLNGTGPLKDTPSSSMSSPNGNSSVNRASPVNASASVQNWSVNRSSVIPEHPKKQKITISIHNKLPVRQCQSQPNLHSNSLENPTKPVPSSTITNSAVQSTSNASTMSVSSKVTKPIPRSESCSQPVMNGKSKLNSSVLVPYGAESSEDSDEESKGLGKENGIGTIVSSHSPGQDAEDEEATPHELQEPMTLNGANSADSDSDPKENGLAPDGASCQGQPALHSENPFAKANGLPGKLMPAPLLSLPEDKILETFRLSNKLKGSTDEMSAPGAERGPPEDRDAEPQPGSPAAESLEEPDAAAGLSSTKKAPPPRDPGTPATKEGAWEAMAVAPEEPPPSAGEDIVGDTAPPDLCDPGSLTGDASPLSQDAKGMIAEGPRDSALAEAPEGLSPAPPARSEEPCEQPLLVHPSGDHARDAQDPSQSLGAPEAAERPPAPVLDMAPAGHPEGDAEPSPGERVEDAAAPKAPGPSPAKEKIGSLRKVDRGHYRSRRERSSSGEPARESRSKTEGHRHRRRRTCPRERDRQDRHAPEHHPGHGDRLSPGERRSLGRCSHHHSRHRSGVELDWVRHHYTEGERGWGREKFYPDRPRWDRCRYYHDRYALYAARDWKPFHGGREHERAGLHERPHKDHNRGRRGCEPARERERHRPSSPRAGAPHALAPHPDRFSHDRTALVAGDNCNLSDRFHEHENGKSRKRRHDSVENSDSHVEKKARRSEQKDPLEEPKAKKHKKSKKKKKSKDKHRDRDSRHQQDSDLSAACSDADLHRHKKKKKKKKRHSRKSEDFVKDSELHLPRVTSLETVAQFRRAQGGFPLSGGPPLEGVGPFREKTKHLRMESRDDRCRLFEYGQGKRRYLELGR
# Method in brief: (§1)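 Labelling with Biotin-Ahx-Ub-VS (0.5 µM final, 1 h) followed a 3 h triplicate treatment of HEK293T lysate (495 µg per sample, Tris/CHAPS/IGEPAL buffer with protease inhibitors) with fragment at 200 µM or vehicle. Labelled DUBs were NeutrAvidin-enriched, digested with LysC and trypsin, and run by diaPASEF LC-MS/MS. The values, average log2 fragment/vehicle ratios by unpaired t-test, come from global-median-normalised Spectronaut label-free quantities. Proteins with ≥2 unique peptides were used.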
# USP46 = USP46 (UniProt P62068)
# Chain of USP46 (P62068 whole entry): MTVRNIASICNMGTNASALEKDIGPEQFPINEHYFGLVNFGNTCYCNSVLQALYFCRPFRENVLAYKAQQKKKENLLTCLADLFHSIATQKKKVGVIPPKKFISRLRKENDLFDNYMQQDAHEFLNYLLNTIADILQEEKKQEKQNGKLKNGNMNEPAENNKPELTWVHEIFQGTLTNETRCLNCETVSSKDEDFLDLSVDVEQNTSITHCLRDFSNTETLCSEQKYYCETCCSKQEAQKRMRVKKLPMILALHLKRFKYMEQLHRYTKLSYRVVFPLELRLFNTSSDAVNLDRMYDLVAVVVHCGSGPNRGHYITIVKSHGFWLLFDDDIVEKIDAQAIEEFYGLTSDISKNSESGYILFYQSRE
# Method in brief: as §1
# USP47 = biological target: T2, USP47 (UniProt Q96K76)
# T2 sequence (whole entry): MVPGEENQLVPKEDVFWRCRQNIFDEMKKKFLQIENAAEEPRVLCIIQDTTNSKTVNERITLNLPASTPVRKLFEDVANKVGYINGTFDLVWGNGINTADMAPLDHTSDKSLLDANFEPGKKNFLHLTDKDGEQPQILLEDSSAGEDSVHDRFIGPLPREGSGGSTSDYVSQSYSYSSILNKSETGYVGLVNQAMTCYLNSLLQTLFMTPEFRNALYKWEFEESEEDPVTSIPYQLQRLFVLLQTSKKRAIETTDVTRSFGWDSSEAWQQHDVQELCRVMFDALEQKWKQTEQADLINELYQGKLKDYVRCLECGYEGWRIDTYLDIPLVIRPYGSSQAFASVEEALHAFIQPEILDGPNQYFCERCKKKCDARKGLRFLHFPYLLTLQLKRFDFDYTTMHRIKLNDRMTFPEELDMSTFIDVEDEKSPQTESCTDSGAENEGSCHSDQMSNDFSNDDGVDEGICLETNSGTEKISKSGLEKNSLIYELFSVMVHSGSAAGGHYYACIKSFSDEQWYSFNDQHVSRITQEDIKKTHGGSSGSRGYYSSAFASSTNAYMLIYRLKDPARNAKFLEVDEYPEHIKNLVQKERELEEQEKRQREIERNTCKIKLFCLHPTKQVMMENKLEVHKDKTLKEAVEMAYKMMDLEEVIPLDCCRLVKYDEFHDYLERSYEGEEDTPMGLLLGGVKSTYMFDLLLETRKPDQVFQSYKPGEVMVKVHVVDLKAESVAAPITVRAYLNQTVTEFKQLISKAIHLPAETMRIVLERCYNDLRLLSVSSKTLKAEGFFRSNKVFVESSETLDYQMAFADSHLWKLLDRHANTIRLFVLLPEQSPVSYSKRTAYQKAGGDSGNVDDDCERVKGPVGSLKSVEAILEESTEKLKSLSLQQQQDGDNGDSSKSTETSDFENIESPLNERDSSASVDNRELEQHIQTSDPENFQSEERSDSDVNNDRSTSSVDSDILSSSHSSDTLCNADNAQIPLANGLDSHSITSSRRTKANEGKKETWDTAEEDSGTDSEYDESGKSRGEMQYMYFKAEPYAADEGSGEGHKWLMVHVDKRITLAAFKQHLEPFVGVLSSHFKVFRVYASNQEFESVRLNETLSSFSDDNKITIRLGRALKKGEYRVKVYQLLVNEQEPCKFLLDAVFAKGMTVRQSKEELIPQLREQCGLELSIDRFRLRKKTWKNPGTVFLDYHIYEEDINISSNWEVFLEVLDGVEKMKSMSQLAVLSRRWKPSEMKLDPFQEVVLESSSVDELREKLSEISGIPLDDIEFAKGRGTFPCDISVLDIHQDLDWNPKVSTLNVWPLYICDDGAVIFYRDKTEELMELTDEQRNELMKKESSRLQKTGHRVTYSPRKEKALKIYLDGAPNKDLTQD
# Method in brief: as §1
# USP48 = biological target: T3, USP48 (UniProt Q86UV5)
# T3 sequence (whole entry): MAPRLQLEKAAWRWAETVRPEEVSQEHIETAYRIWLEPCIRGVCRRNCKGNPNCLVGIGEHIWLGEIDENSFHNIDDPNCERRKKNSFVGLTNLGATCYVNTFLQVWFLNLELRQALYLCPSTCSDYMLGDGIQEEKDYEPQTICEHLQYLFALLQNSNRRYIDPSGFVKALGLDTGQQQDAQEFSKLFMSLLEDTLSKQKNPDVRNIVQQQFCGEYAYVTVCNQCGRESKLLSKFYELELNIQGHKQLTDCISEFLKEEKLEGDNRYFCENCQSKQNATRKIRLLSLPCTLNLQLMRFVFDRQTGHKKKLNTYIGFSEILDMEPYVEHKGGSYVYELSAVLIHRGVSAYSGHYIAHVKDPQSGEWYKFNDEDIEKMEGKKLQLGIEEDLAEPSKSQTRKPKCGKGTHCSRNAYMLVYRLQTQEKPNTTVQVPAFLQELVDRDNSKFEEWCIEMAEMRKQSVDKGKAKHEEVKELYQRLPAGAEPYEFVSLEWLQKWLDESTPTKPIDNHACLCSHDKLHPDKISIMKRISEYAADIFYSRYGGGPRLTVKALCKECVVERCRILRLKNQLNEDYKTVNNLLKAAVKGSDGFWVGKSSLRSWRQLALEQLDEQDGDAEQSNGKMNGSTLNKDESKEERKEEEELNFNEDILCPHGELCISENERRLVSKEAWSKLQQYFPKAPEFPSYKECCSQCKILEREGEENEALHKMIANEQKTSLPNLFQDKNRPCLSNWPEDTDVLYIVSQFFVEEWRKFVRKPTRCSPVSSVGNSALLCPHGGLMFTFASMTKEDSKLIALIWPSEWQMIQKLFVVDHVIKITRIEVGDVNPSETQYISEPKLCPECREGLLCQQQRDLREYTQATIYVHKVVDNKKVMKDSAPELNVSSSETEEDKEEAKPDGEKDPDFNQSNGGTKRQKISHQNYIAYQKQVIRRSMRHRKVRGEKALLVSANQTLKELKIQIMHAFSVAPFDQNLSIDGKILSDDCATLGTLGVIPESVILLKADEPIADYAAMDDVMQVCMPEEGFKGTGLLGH
# Method in brief: as §1
# USP5 = biological target: T4, USP5 (UniProt P45974)
# T4 sequence (whole entry): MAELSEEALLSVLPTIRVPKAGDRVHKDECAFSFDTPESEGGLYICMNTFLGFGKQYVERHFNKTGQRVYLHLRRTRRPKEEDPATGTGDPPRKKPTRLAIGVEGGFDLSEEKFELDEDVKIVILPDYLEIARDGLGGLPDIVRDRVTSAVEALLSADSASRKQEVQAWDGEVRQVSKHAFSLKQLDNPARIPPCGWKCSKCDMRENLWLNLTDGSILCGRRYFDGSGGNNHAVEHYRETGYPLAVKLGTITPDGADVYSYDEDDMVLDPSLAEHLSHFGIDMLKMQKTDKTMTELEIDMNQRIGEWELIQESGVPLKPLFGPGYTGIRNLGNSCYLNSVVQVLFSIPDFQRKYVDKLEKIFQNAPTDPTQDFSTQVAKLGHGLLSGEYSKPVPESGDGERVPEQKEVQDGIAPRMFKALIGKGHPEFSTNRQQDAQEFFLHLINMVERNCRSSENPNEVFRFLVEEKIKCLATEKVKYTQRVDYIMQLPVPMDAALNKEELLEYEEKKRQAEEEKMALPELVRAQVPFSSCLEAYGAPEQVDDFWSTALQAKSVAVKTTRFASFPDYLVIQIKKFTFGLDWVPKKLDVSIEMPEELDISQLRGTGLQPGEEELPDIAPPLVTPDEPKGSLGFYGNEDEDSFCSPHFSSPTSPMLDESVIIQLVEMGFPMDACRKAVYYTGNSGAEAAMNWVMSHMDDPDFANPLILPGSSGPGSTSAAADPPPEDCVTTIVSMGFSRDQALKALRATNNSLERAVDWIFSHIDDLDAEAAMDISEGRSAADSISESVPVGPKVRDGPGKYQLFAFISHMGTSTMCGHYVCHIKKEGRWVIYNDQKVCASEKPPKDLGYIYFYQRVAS
# Method in brief: as §1
# USP54 = USP54 (UniProt Q70EL1)
# Method in brief: as §1
# USP7 = USP7 (UniProt Q93009)
# Chain of USP7 (Q93009 whole entry, looked up): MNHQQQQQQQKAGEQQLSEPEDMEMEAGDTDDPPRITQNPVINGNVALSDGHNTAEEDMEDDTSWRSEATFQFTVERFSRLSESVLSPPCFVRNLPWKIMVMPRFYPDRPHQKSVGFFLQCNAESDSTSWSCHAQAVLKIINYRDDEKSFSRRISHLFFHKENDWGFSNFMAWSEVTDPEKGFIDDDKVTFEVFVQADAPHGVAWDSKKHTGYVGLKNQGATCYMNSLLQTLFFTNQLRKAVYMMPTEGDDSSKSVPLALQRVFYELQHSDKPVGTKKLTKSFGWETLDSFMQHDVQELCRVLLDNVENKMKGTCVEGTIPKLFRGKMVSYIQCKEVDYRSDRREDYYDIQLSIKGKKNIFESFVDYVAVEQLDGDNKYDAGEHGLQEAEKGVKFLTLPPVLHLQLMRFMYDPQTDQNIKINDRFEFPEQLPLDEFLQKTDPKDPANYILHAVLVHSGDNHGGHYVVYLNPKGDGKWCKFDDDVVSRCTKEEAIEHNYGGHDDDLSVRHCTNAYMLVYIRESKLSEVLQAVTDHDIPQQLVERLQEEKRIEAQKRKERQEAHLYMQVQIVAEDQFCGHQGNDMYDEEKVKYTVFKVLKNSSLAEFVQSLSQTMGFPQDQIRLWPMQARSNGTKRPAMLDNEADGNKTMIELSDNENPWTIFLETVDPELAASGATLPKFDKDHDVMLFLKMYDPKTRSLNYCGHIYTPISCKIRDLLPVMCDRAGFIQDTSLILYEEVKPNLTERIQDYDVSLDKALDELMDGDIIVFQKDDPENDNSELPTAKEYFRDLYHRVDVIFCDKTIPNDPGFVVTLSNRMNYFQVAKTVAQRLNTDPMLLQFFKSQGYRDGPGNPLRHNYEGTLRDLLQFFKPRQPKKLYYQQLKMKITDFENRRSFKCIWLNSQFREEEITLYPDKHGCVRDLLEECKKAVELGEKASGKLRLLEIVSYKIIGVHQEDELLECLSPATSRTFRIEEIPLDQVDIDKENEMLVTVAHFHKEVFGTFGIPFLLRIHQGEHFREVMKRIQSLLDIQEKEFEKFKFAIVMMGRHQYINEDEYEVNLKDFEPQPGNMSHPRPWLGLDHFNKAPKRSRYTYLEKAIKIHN
# Method in brief: as §1
# USP8 = biological target: T5, USP8 (UniProt P40818)
# T5 sequence (whole entry): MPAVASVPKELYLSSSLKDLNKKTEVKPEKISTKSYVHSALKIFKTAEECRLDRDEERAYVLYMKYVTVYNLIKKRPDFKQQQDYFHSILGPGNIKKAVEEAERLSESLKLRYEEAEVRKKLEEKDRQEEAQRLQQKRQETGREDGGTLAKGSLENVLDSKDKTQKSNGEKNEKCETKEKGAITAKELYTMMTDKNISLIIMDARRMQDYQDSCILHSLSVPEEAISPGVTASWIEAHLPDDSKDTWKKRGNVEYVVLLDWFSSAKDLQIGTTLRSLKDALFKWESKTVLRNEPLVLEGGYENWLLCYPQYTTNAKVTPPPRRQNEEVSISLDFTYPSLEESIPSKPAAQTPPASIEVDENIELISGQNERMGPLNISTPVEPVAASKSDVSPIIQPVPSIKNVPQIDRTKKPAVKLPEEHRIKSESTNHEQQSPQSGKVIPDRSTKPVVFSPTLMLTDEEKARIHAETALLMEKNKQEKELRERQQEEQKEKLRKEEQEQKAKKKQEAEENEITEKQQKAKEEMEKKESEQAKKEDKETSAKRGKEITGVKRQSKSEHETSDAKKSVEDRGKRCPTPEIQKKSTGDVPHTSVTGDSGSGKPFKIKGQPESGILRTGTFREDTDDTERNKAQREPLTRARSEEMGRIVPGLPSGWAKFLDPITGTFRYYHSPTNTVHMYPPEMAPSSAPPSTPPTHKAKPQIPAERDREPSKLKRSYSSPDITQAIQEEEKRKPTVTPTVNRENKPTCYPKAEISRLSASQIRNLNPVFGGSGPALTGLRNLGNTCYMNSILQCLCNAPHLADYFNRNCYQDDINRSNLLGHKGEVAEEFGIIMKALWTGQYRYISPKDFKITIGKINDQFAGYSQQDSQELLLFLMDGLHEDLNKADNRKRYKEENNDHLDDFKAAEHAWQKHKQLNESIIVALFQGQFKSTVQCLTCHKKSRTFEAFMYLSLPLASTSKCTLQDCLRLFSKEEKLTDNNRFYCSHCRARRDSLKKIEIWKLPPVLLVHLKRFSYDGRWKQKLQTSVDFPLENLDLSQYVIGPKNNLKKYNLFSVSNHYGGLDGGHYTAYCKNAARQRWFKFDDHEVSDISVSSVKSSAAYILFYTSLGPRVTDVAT
# Method in brief: as §1
# USP9X = USP9X (UniProt Q93008)
# Chain of USP9X (Q93008 whole entry): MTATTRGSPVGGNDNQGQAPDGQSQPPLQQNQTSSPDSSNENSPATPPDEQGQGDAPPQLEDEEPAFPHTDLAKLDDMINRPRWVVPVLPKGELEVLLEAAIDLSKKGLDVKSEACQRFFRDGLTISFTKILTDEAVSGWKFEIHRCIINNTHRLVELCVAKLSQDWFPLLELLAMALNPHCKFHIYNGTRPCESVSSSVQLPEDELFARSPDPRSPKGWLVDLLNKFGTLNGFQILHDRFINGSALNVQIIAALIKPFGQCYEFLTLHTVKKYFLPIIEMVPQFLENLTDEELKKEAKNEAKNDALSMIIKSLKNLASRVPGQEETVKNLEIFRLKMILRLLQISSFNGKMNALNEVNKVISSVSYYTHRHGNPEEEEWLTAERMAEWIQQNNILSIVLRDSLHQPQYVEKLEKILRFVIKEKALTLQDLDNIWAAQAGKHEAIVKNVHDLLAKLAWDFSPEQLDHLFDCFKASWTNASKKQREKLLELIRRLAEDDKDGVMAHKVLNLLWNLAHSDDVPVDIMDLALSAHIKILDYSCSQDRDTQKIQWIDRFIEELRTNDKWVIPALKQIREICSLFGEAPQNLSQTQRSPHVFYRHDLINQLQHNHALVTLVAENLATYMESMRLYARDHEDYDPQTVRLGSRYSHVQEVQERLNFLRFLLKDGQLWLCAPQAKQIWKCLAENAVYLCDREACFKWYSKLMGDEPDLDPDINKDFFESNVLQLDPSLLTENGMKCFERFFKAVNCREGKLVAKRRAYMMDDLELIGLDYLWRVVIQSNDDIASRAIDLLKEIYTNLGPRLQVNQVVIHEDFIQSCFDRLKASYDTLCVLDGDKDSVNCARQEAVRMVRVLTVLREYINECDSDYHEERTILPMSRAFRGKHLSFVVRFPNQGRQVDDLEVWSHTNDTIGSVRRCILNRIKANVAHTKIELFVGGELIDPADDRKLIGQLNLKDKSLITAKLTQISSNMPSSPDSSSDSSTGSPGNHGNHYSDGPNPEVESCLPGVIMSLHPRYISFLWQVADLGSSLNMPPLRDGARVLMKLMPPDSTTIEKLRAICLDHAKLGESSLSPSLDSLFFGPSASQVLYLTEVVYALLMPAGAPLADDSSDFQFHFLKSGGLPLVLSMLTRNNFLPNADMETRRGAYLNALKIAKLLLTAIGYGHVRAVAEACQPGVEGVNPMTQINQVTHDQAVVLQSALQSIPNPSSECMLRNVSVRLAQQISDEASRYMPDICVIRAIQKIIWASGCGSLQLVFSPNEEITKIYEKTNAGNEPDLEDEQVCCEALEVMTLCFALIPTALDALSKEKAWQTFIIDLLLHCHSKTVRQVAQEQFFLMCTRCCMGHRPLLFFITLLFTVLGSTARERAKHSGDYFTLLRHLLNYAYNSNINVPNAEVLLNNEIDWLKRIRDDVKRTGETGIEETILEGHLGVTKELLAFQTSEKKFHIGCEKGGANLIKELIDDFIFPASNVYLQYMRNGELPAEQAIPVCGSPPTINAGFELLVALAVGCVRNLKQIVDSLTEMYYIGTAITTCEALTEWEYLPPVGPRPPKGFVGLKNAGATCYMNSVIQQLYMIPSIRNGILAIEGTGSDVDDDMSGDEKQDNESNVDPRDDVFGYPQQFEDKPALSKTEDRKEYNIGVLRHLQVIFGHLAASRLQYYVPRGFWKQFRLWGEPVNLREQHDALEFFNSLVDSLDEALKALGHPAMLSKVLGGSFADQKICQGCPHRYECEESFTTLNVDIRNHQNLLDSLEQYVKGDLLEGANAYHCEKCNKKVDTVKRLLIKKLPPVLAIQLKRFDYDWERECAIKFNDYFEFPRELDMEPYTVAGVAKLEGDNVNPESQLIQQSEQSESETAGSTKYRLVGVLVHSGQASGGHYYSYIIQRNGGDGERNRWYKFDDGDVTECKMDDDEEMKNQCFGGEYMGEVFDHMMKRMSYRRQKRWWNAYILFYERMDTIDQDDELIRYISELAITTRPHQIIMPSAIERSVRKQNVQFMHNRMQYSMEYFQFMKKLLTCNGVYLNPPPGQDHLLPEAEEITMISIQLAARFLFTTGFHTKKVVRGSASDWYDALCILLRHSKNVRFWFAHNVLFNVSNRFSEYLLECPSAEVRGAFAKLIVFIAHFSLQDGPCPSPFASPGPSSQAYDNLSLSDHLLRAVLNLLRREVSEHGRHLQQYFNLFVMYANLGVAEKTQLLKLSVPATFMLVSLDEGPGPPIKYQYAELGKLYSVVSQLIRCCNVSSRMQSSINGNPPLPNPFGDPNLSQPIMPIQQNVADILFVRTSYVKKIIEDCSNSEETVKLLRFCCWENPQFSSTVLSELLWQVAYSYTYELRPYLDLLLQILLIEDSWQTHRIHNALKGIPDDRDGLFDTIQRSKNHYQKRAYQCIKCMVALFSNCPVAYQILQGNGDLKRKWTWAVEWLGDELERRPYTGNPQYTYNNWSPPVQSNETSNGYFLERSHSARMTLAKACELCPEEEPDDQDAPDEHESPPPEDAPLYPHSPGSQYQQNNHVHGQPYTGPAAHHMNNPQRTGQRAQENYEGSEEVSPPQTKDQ
# Method in brief: as §1
# UniProt O00487 = biological target: UniProt O00487
# Chain of UniProt O00487 (O00487 whole entry): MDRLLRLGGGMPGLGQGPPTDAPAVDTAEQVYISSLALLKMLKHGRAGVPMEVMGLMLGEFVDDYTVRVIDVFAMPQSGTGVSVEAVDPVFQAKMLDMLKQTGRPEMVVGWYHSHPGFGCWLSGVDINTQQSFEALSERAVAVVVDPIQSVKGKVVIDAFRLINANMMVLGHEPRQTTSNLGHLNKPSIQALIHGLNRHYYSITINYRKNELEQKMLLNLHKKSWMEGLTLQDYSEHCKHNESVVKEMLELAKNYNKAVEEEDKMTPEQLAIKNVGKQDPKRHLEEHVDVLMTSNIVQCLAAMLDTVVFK
# Method in brief: as §1
smiles,measurement,setting,value
O=C(CCl)N1CCCN(C(=O)c2ccc(Cl)cc2)CC1,log2 ratio of Biotin-Ahx-Ub-VS probe labelling,USP42,-0.0422
same,log2 ratio of Biotin-Ahx-Ub-VS probe labelling,USP46,-0.129
same,log2 ratio of Biotin-Ahx-Ub-VS probe labelling,USP47,-0.76
same,log2 ratio of Biotin-Ahx-Ub-VS probe labelling,USP48,-1.16 (active)
same,log2 ratio of Biotin-Ahx-Ub-VS probe labelling,USP5,0.0155
same,log2 ratio of Biotin-Ahx-Ub-VS probe labelling,USP54,0.842
same,log2 ratio of Biotin-Ahx-Ub-VS probe labelling,USP7,-1.18 (active)
same,log2 ratio of Biotin-Ahx-Ub-VS probe labelling,USP8,-0.354
same,log2 ratio of Biotin-Ahx-Ub-VS probe labelling,USP9X,-0.318
same,log2 ratio of Biotin-Ahx-Ub-VS probe labelling,UniProt O00487,0.0259
